Screens as filed in PubChem BioAssay.
Hits are enriched below; roughly 1.1% of the tested compounds scored in any of these assays.
Mtb BioA inh: inhibitors of Mycobacterium tuberculosis BioA enzyme; purified M. tuberculosis BioA enzyme, plate reader; inhibition, % at 9.99 µM; hit rate 0.096% among 360,000; AID 602481; in the data active = inhibition above about 40%; inconclusive = no clear call, values can overlap the other calls
CCHF vOTU inh: CCHFV vOTU protease inhibition. hit rate 0.55% among 370,000. Pep-AMC fluorescence. inhibition, % at 11.5 µM; in the data active = inhibition above about 30%
Y pestis TopoI: inhibitors of Yersinia pestis topoisomerase I; Y. pestis Topo-I cleavage product accumulation, plate reader; activity, % at 10 µM; hit rate 0.064% among 360,000; in the data active = activity above about 50%, passing the limit was not always enough; inconclusive = no clear call, values can overlap the other calls
Mtb bLac sens: beta-lactam sensitization of Mtb H37Rv; M. tuberculosis H37Rv growth with meropenem, percent inhibition; inhibition, % at 25 µM; hit rate 0.27% among 330,000;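 also: growth measured after seven days incubation then overnight dye step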
RecA intein inh: Mtb RecA intein splicing inhibition. inhibition, % (no concentration beside the values). cell-free RecA intein splicing, fluorescence. hit rate 0.75% among 290,000; in the data active = inhibition above about 30%; inconclusive = no clear call, values can overlap the other calls
Target sequence (P9WHJ3 whole entry, looked up): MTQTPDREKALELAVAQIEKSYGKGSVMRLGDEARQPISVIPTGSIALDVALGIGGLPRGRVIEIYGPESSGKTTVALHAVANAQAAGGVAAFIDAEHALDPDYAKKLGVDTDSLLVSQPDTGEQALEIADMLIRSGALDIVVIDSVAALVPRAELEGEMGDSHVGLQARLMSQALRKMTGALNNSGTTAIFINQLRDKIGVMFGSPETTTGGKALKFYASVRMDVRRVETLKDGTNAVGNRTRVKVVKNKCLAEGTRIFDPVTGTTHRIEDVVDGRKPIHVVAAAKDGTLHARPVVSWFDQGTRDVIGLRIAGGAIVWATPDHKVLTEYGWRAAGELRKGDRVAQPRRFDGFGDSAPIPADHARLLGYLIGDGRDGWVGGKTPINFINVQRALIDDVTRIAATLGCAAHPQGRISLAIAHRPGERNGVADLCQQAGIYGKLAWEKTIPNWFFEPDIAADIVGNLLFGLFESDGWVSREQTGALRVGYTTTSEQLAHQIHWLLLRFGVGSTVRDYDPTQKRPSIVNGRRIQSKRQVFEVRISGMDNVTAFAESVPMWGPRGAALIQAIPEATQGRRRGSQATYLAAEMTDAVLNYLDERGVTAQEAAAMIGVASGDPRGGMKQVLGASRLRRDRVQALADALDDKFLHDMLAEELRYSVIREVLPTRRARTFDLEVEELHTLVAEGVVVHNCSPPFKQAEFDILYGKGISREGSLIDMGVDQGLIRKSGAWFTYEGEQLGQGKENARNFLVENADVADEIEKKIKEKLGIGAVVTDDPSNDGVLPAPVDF
BJeLR viability: BJeLR cell viability loss; BJeLR (HRASV12) viability, CellTiter-Glo ATP luminescence, 48 h; hit rate 0.17% among 300,000; AID 1554; inhibition, % (no concentration beside the values); in the data active = inhibition above about 50%; inconclusive = no clear call, values can overlap the other calls
GFP chromophore: counter-screen GFP chromophore formation inhibition. AID 434968. shares compounds with RecA intein inh. hit rate 83% among 2,100. EC50, µM. cell-free GFP chromophore formation, fluorescence
A number is an active result; n = inactive; u = inconclusive; x = no result given. Unless noted, no rule for the calls is given here.

SMILES	Mtb BioA inh	CCHF vOTU inh	Y pestis TopoI	Mtb bLac sens	RecA intein inh	BJeLR viability	GFP chromophore
O=[N+]([O-])c1cc(S(=O)(=O)C(F)(F)F)ccc1Sc1nc2ccccc2[nH]1	x	n	n	n	81.6	n	1.47
O=C(Cc1cc(=O)[nH][nH]1)N/N=C/c1c(Cl)cccc1Cl	x	n	n	n	70	n	12
Cc1oc2c(cc(NS(=O)(=O)c3ccc(Cl)cc3)c3ccccc32)c1C(=O)O	n	n	n	n	n	x	x
N#C/C(=C\c1ccc(O)cc1)c1nc2ccccc2o1	n	n	n	n	n	n	x
Cc1ccc(/C(O)=C2/C(=O)C(=O)N(CCN3CCOCC3)C2c2cccnc2)cc1 (stereo unspecified)	n	n	n	n	n	n	x
CC(=O)n1cc(CO)c2ccccc21	n	n	n	n	x	n	x
C[C@@H]1CCCCO[C@@H](CN(C)C(=O)Nc2ccc(F)cc2)[C@@H](C)CN([C@H](C)CO)C(=O)c2cc(NS(C)(=O)=O)ccc2O1	n	x	x	x	x	x	x
CC1CCc2c(c3ccccc3n2C(=O)CCl)C1 (stereo unspecified)	n	n	n	n	40.9	n	0.694
CC(C)NC(=O)Nc1ccc2c(c1)C(=O)N([C@@H](C)CO)C[C@H](C)[C@@H](CN(C)Cc1ccncc1)OCCCC[C@H](C)O2	n	x	x	x	x	x	x
N#Cc1cc([N+](=O)[O-])c(-n2nnc3ccccc32)c([N+](=O)[O-])c1	n	x	n	n	94	n	n
O=C1CC(CC(=O)N/N=C/c2ccccc2[N+](=O)[O-])=NN1	n	n	n	n	90	n	7.3
COCC(=O)Nc1ccc2c(c1)C(=O)N(C)C[C@H](OC)[C@H](C)CN(C(=O)c1ccccn1)[C@@H](C)CO2	n	x	x	x	x	x	x
CCOC(=O)C1CCN(Cc2cc(C(C)C)c(O)c(C(C)C)c2)CC1	x	n	n	n	59	n	n
Cc1ccc(NC(=O)c2nc(S(=O)(=O)Cc3ccccc3)ncc2Cl)cc1	n	n	n	n	66	n	40
O=C1/C(=C/c2cccc([N+](=O)[O-])c2)CCc2ccccc21	n	n	n	n	45	n	29
Cc1ccc(NC(=O)CSc2ncnc3ccccc23)cc1S(=O)(=O)N1CCCCCC1	n	n	n	n	31.1	n	n
C[C@@H]1CN([C@@H](C)CO)C(=O)c2cc(NC(=O)c3ccncc3)ccc2O[C@@H]1CN(C)Cc1ccc(-c2ccccc2)cc1	n	x	x	x	x	x	x
Cc1ccc(C(=O)n2nnc3ccccc32)cc1	x	x	x	n	n	n	x
O=[N+]([O-])c1cc(-c2ccc(C(=S)N3CCOCC3)o2)ccc1Cl	x	n	n	n	31	n	18
Cc1noc(C)c1NC(=O)N[C@H]1CC[C@H](CC(=O)NCCCN(C)C)O[C@@H]1CO	n	x	x	x	x	x	x
Nn1c(Cc2ccccc2)n[nH]c1=S	x	n	n	n	n	n	x
CCOC(=O)C1=C(C)N(c2ccc(OC)cc2)C(=O)/C1=C\c1ccc(O)c(OCC)c1	x	n	n	n	n	n	x
COc1ccc2nc3ccccc3nc2c1N	n	n	n	n	64.0	n	39.7
Cn1c(=O)c([N+](=O)[O-])c(-n2cnc3ccccc32)c2ccccc21	n	n	n	n	63.0	n	22
COc1ccc(OC)c(C2C(C#N)=C(N)Oc3c2c(C)nn3-c2ccc(C)cc2)c1 (stereo unspecified)	n	n	n	n	43.8	n	29.4
O=C(O)Cc1ccc(N2N=C(c3ccccc3)CC2=O)cc1	n	n	x	x	x	x	x
CC(C)C#Cc1cnc2c(c1)C(=O)N([C@H](C)CO)C[C@H](C)[C@H](CN(C)C(=O)C1CCC1)O2	n	x	x	x	x	x	x
O=C(Cc1cc(=O)[nH][nH]1)N/N=C/c1c(F)cccc1Cl	x	n	n	n	95	n	7.9
N#CC(C#N)=NNc1ccc(S(=O)(=O)N2CCCCC2)cc1	n	n	n	n	58.3	n	18.5
Oc1ccc(Nc2nc(-c3ccc4ccccc4c3)cs2)cc1	n	n	n	n	34.2	n	20.3
